GRIN3A LBD mod: modulators (binders) of human NR3A ligand-binding domain; NR3A LBD differential scanning fluorimetry, Tm shift; 0% = protein alone, 100% = glycine-bound protein; Tm shift relative to glycine control, % at 25 µM; 2.5% of 340,000 active;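 active = melting temperature shift of at least 10% of the positive control shift, at one fixed dose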
SKN-1 inh: blocks SKN-1 activity in C. elegans. AID 624304. inhibition, % at 21.8 µM. 0.49% of 360,000 active. C. elegans VP596 Pgst-4::GFP/RFP ratio, acrylamide-induced, 24 h;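 active = interference check ratio from 0.5 to 1.5 plus GFP to RFP signal ratio inhibition reaching or exceeding a fixed threshold, cut at about 30% in these data, passing the limit was not always enough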
SMARCA2 activ: activators of SMARCA2 function. activation, % at 9.1 µM. MG213 cells, MMTV-luciferase reporter, dexamethasone, overnight. AID 652017. 1% of 370,000 active; in the data active = activation above about 7.8%
NadD inh: NadD (S. aureus) enzyme inhibition; purified NadD enzyme, colorimetric absorbance read-out; inhibition, % at 20 µM; 0.78% of 360,000 active; in the data active = inhibition above about 26%
esBAF inh: SWI/SNF esBAF complex inhibition; mouse ES cells, Bmi1-luciferase knock-in reporter, 24 h; 100% = twice the neutral-well signal; 2% of 350,000 active; AID 602393; reporter increase, % at 12.5 µM; in the data active = activation above about 40%;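 also: a rise in the Bmi1 reporter signal indicates esBAF inhibition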
Vif inh: blocks HIV Vif function; HEK293T cells, Vif self-association by quenched fluorescence, imaging, 24 h; inhibition, % at 7.49 µM; 0.35% of 340,000 active; in the data active = inhibition above about 50%, passing the limit was not always enough
Of the large screens only hits and unclear results are named; the others gave an inactive call. An excerpt weighted towards active compounds, which were near 5.2% of everything screened.

COc1ccccc1/C=C/C=N/n1c(-c2ccc(F)cc2)n[nH]c1=S	none (no result: esBAF inh)
O=C(CC(=O)NCCc1ccccc1)NCCc1ccccc1	none
CSc1nsc2nc(=O)c(/C=C3\C(C)=Nc4ccc(C)cc43)c(N)n12	GRIN3A LBD mod 21.3
O=C(Nc1cc(Cl)ccc1Cl)P(=O)(O)c1ccccc1	Vif inh 57.3
CCOC(=O)c1sc(NC(=O)c2ccc3ncsc3c2)nc1C	esBAF inh 50.8
O=C(COc1cccc(Cl)c1)Nc1ccc2c(c1)CCC2	Vif inh 105
NC(=O)c1c(NC(=O)CSc2nnc(-c3ccco3)n2-c2ccccc2)sc2c1CCC2	none (no result: esBAF inh, Vif inh)
COC(=O)c1cccc(NC(=S)Nc2ccc(Cl)c(Cl)c2)c1	GRIN3A LBD mod 23 (no result: esBAF inh)
Oc1ccc2ccccc2c1CNc1ccc(Br)cc1	GRIN3A LBD mod 14.9 (no result: SKN-1 inh, NadD inh, esBAF inh, Vif inh)
C[C@H]1CN([C@@H](C)CO)C(=O)c2cc(-c3ccccc3)cnc2O[C@H]1CN(C)Cc1ccc(C(=O)O)cc1	none (no result: GRIN3A LBD mod, SKN-1 inh, SMARCA2 activ, NadD inh, Vif inh)
CCc1cc(-c2n[nH]c(C)c2Oc2ccc(C(C)C)cc2)c(O)cc1O	GRIN3A LBD mod 32
CCOc1ccc(S(=O)(=O)Nc2ccc(Cl)cn2)c(C)c1C	none
COc1ccc(CN2CCN(Cc3ccco3)CC2)cc1	SKN-1 inh 40.5
C[C@H](CO)N1C[C@H](C)[C@@H](CN(C)S(=O)(=O)c2cn(C)cn2)Oc2ccc(NS(=O)(=O)c3cccs3)cc2CC1=O	none (no result: GRIN3A LBD mod, SKN-1 inh, SMARCA2 activ, NadD inh, Vif inh)
Cc1cccc(Nc2nc(N)nc(-c3oc4ccccc4c3C)n2)c1	esBAF inh 57
Nc1ccccc1N=Cc1ccc(-c2cccc(Cl)c2)o1	GRIN3A LBD mod 22, esBAF inh 98
CCc1ccc(Nc2nc(C)cc(C)n2)cc1	esBAF inh 49
COc1ccc(CC(=O)NNC(=S)Nc2ccccc2)cc1Br	none
COc1cccc(NC(=O)CSc2nnc(Cn3cnc([N+](=O)[O-])n3)n2C)c1	none (no result: esBAF inh)
CCOC(=O)c1ccc(NC(=O)c2ccc(NC(=O)c3ccccc3)cc2)cc1	GRIN3A LBD mod 30
O=C(NCc1ccco1)c1cnc2sccn2c1=O	none
COc1ccc2c(c1)CNC2CS(=O)(=O)NCc1ccc(F)cc1 (stereo not given)	none (no result: GRIN3A LBD mod, SKN-1 inh, NadD inh, esBAF inh, Vif inh)
COc1ccc(S(=O)(=O)N(C)C[C@H]2Oc3ccc(NC(=O)CCCCCC(=O)Nc4ccccc4N)cc3CC(=O)N([C@H](C)CO)C[C@H]2C)cc1	none (no result: GRIN3A LBD mod, SKN-1 inh, SMARCA2 activ, NadD inh, Vif inh)
CSc1ccccc1OCc1cc(C(=O)N(Cc2nccn2C)C(C)C)no1	none
CCCC(=O)Nc1ccc2c(c1)C(=O)N(C)C[C@@H](OC)[C@H](C)CN(C(=O)Cc1cccnc1)[C@H](C)CO2	none (no result: GRIN3A LBD mod, SKN-1 inh, SMARCA2 activ, NadD inh, Vif inh)
COC(=O)c1sccc1NC(=O)Nc1ccc(C)cc1	esBAF inh 44
O=C(O)C[C@H]1CC[C@@H](NC(=O)c2ccccc2F)[C@@H](CO)O1	none (no result: GRIN3A LBD mod, SKN-1 inh, SMARCA2 activ, NadD inh, Vif inh)
CC(C)NC(=O)Nc1ccc2c(c1)C(=O)N([C@@H](C)CO)C[C@@H](C)[C@@H](CN(C)S(=O)(=O)c1cn(C)cn1)O2	none (no result: GRIN3A LBD mod, SKN-1 inh, SMARCA2 activ, NadD inh, Vif inh)
CC(=O)Nc1ccc2c(c1)Cc1cc(N3C(=O)C=CC3=O)ccc1-2	GRIN3A LBD mod 24
COC(=O)c1cc(NC(=S)Nc2cc(Cl)cc(Cl)c2)cc(C(=O)OC)c1	GRIN3A LBD mod 16 (no result: esBAF inh)
Nc1nc(-c2ccc3c(c2)OCCO3)cs1	esBAF inh 51
c1cncc(-c2nc3ccccc3o2)c1	none (no result: esBAF inh, Vif inh)
COc1ccc(/C=C/C(=O)NC2CCCCCCC2)cc1S(=O)(=O)N1CCOCC1	esBAF inh 51
C[C@@H]1CCCCO[C@@H](CN(C)S(=O)(=O)c2ccc(Cl)cc2)[C@H](C)CN([C@H](C)CO)C(=O)c2cc(NC(=O)Nc3ccccc3)ccc2O1	none (no result: GRIN3A LBD mod, SKN-1 inh, SMARCA2 activ, NadD inh, Vif inh)
CO[C@H]1CN(C)C(=O)c2ccc(NC(=O)NC(C)C)cc2OC[C@H](C)N(C)C[C@H]1C	none (no result: GRIN3A LBD mod, SKN-1 inh, SMARCA2 activ, NadD inh, Vif inh)
COc1ccc(N(CC(=O)Nc2cccc(C(F)(F)F)c2)S(C)(=O)=O)cc1	none
Cn1nccc1C(=O)Nc1ccc(Cl)cc1	esBAF inh 48
COC(=O)c1ccccc1NC(=S)NC(=O)COc1ccccc1Cl	none
c1ccc(-c2nc3ccccc3o2)nc1	esBAF inh 46
CO[C@@H]1CN(C)C(=O)c2cc(NS(C)(=O)=O)ccc2OC[C@H](C)N(Cc2cccnc2)C[C@H]1C	none (no result: GRIN3A LBD mod, SKN-1 inh, SMARCA2 activ, NadD inh, Vif inh)
O=[N+]([O-])c1cc(S(=O)(=O)C(F)(F)F)ccc1N1CCN(c2ccccc2)CC1	none (no result: esBAF inh)
c1coc(CN2CN=C(Nc3nc4ccccc4s3)NC2)c1	esBAF inh 51
O=C1OC(c2ccccc2)=N/C1=C\C=C\c1ccco1	GRIN3A LBD mod 20.5 (no result: esBAF inh, Vif inh)
CC(C)Cn1cnc2c(SCc3ccccn3)nc(N)nc21	none
CO[C@H](CN(C)S(=O)(=O)c1ccc(C)cc1)[C@H](C)CN(C(=O)Nc1ccccc1F)[C@@H](C)CO	none (no result: GRIN3A LBD mod, SKN-1 inh, SMARCA2 activ, NadD inh, Vif inh)
CCOC(=O)C1CCCN(C(=O)c2ccc3oc(Cc4ccccc4)nc3c2)C1 (stereo not given)	esBAF inh 70
O=[N+]([O-])c1cc(S(=O)(=O)Nc2ccccc2)ccc1N1CCN(c2ccccc2)CC1	GRIN3A LBD mod 20.1 (no result: esBAF inh)
CC(=O)Nc1ccc(C(=O)OCC(=O)c2ccc(C)c([N+](=O)[O-])c2)cc1	none
Cc1ccc(NC(=O)c2nc[nH]c2C(=O)NCCCCCCNC(=O)c2[nH]cnc2C(=O)Nc2ccc(C)cc2)cc1	GRIN3A LBD mod 20
Oc1ccc(Cl)cc1Sc1cc(Cl)ccc1O	GRIN3A LBD mod 24.6
O=[N+]([O-])c1cc([N+](=O)[O-])c2n[nH]c(-c3ccccc3)c2c1	none (no result: esBAF inh)
CCCC(=O)Nc1nc(C)c(-c2csc(Nc3ccccc3OC)n2)s1	none
COC(=O)C[C@@H]1CC[C@@H]2[C@@H](COc3ccc(NC(=O)c4cscn4)cc3C(=O)N2C)O1	none (no result: GRIN3A LBD mod, SKN-1 inh, SMARCA2 activ, NadD inh, Vif inh)
COc1ccc2nc(-c3ccccc3)[nH]c(=O)c2c1	esBAF inh 44 (no result: Vif inh)
COc1ccc(NC(=O)N(C)C[C@@H]2Oc3ccc(NS(=O)(=O)c4c(C)noc4C)cc3C(=O)N([C@H](C)CO)C[C@H]2C)cc1	none (no result: GRIN3A LBD mod, SKN-1 inh, SMARCA2 activ, NadD inh, Vif inh)
O=[N+]([O-])c1ccc(Nc2cccc(F)c2)nc1	GRIN3A LBD mod 25
O=C(Nc1ccc(NC(=O)c2ccco2)cc1)c1ccco1	esBAF inh 46

Bioassay records deposited in PubChem by several laboratories.
